This passage reports growth inhibition results from PubChem BioAssay (NCI).

The experiment can be described thus: NCI Yeast Anticancer Drug Screen. Data for the mgt1 strain (AID 153). As to conditions: S. cerevisiae mgt1 mutant growth inhibition, stronger effect = higher value. As for the experimental part:
Growth inhibition of yeast strains with defined genetic alterations is measured as a screen for potential anti-cancer activity. Selected strains with alterations in DNA damage repair or cell cycle control were exposed to compounds and growth inhibition was measured relative to vehicle treated controls. The strain used in this assay is mgt1

About 79,000 compounds went through this panel and 15% of them were active in at least one assay; those are over-represented in the sample as a whole. A number with no mark means an inactive call. Active and inactive are the calls of the source. Cut-off read from the data, not from the text of the source: active = growth inhibition above about 70%; inactive = the rest.

`CCCCCCCCCCCCCCCCCCN(C)C(COC)COP(=O)([O-])OCC[N+](C)(C)C` (stereo not given): the growth inhibition is, setting by setting: (at 1.2 µM) 14%; (at 3.7 µM) 8%; (at 11.0 µM) 98% (active); (at 33.0 µM) 99% (active); (at 100.0 µM) 98% (active).
For the molecule `O=C(/N=N/C(=O)Oc1ccccc1)Oc1ccccc1`, the growth inhibition by setting is: (at 1.2 µM) -61%; (at 3.7 µM) -61%; (at 11.0 µM) -63%; (at 33.0 µM) -29%; (at 100.0 µM) 57%.
In the case of `CC(=O)/C=C/c1cc([N+](=O)[O-])ccc1O`, the growth inhibition runs as follows: (at 1.2 µM) -1%; (at 3.7 µM) 2%; (at 11.0 µM) -2%; (at 33.0 µM) 94% (active); (at 100.0 µM) 97% (active).
`CCOC(=O)/C(=C\c1ccc(F)cc1)C(C)=O`: the growth inhibition is -19% (at 1.2 µM); 6% (at 3.7 µM); 77% (active) (at 11.0 µM); 96% (active) (at 33.0 µM); 99% (active) (at 100.0 µM).
In the same order, the values of `COC(=O)C1=C(C(=O)OC)CC(n2nnc(C(=O)OC)c2C(=O)OC)=CC1` are -1%, 1%, -2%, -2% and -6%.
Take `CCCNCC(=O)O[C@]1(CC)C(=O)OCc2c1cc1n(c2=O)Cc2cc3ccccc3nc2-1`: the growth inhibition (at 1.2 µM) is 21%; the growth inhibition (at 3.7 µM) is 25%; the growth inhibition (at 11.0 µM) was 34%; the growth inhibition (at 33.0 µM) was 63%; the growth inhibition (at 100.0 µM) is 86% (active).
In the same order, the values of `CCOC(=O)CC1(C)/C(=N\Nc2ccc([N+](=O)[O-])cc2[N+](=O)[O-])CCC2C1CCC1(C)C(C(C)CCCC(C)C)CCC21` (stereo not given) are -1%, -3%, -2%, -1% and -5%.
In the same order, the values of `CCc1c(Cl)c(C)c(Cl)c(O)c1Cl` are -33%, -32%, -14%, 98% (active) and 99% (active).
